Laboratory results published in PubChem BioAssay AID651603 (National Center for Advancing Translational Sciences (NCATS), 2012).
Active and inactive are the calls of the source.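 Rule for the calls: active = inhibition of at least 50% at 50 µM, meaning an activity change of -50% or lower; inconclusive = inhibition above 30% but under 50% at 50 µM; inactive = inhibition of 30% or less at 50 µM.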

test: qHTS Assay for Iinhibitors of HIV-1 Budding by Blocking the Interaction of PTAP/TSG101: Hit Validation in Viral Budding Asaay; details: HeLa pNL4-3 HIV-1 budding, supernatant RT activity, 18 h; at 50 µM (top of the series)
Excerpt: Stages of the HIV-1 replication cycle, specifically virus assembly and release, provide underexploited targets for the development of novel antiviral inhibitors. The late stages of HIV-1 replication are mediated by the Gag precursor protein, Pr55Gag. Expression of Pr55Gag is both necessary and sufficient for the production of virus-like particles from Gag-expressing cells. The Gag protein hijacks key host proteins involved in endocytic machinery of the host cell to promote endosomal processing and viral budding. The budding process requires a direct interaction between a […] (PTAP) motif in the p6 domain of Gag and the cellular endosomal sorting protein known as Tsg101. In this way, the Gag PTAP motif promotes the host cells to recruit viral particles to the plasma membrane where the new viral particles are released, effectively turning the host cells into viral factories. A fluorescence anisotropy assay has been developed to quantitatively measure the PTAP-Tsg101 interaction which can be used to screen for inhibitors of this interaction. In this hit validation assay the readout is the release of reverse transcriptase (RT) activity into the medium of HeLa cells transfected with the full-length HIV-1 molecular clone pNL4-3. RT release from virus-producing cells occurs upon budding of virus from the cell surface. Small molecules that block the PTAP/Tsg101 interaction will reduce RT release. HeLa cells will also be transfected with a luciferase expression vector; compounds that are cytotoxic will reduce luciferase expression. NIH Molecular Libraries Probe Production Network [MLPCN] NIH Chemical Genomics Center [NCGC] MLPCN Grant: 1 R03 MH087464-01A1 PI Name: Dr. Eric Freed, NCI
Virus producing cells were treated with 12.5, 25 & 50 uM of each compound and 18 hr after treatment virus supernatant was collected from the cells. Reverse transcriptase (RT) activity in the virus supernatant is then measured.

Activity change, negative = inhibition, active:
CN1CCc2c(sc(NC(=O)CSc3ccc(F)cc3)c2-c2nc3ccccc3s2)C1 -59.8%
COc1cccc2c1C(=O)c1c(O)c3c(c(O)c1C2=O)CC(O)(C(=O)CO)CC3OC1CC(N(C)C)C(O)C(C)O1 (centres undefined) -84%
COc1cccc(C(=O)c2sc3nc(-c4ccccc4)cc(C(F)(F)F)c3c2N)c1 -91.8%
O/C=c1\ccc2cccc3nc(C(F)(F)F)nc1c23 -89.5%
